Test results published in PubChem BioAssay (Tox21).
“And” between values parts separate entries of the source, which are not always exact repeats. Equal values may be shown once. Inconclusive results are not listed. Where a call stands in place of a potency, no number is given. Where a structure was tested more than once in an assay, its records may differ in their call. The source made the active and inactive calls. Unless noted, the call rests on the fitted dose curve; in most records, active means well fitted curve in the direction sought with a large enough effect in the repeat runs; inconclusive means weak or mixed curves; inactive means no such curve, though single readings can be large; an effect the other way counts as inactive or inconclusive.

Columns and labels:
[1] = qHTS assay to identify small molecule agonists of the peroxisome proliferator-activated receptor delta (PPARd) signaling pathway - cell viability counter screen (AID 743211); further: nearly all actives have a fitted effect of over 55% in size; further: potency means the concentration at half of the fitted maximal effect
How it was run: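 Multiplexed format: after the 2 h room-temperature LiveBLAzer B/G FRET step, CellTiter-Glo was added to the same wells. Luminescence after 30 min gave cell viability; compound exposure was 17 h at 37C.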

[2] = qHTS assay to identify small molecule antagonists of the peroxisome proliferator-activated receptor delta (PPARd) signaling pathway - cell viability counter screen (AID 743213); further: nearly all actives have a fitted effect of over 50% in size; further: potency means the concentration at half of the fitted maximal effect
How it was run: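 CellTiter-Glo was added to PPARd-bla HEK293H wells following 17 h compound treatment in the presence of 300 nM L165041. Luminescence was recorded after 30 min at room temperature.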

[3] = qHTS assay to identify small molecule agonists of the farnesoid-X-receptor (FXR) signaling pathway - cell viability counter screen (AID 743218); further: nearly all actives have a fitted effect of over 45% in size
How it was run: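 Viability counter screen in the same wells: CellTiter-Glo luminescence, 30 min room-temperature incubation, measured after the beta-lactamase read. Cells were GeneBLAzer FXR-UAS-bla HEK 293T, compound-treated 16 h at 37C.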

[4] = target: Bile acid receptor (Homo sapiens) (UniProt Q96RI1); experiment: qHTS assay to identify small molecule agonists of the farnesoid-X-receptor (FXR) signaling pathway (AID 743220; active means well fitted activation curve with a large enough effect in the signal ratio in the repeat runs, not every such curve was filed as active; the % refers to the signal ratio)
How it was run: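 FXR-UAS-bla HEK 293T cells carrying a UAS-driven beta-lactamase reporter were plated for 5 h at 37C/5% CO2, then exposed to DMSO-dissolved Tox21 10K compounds for 16 h at 37C. A LiveBLAzer B/G FRET substrate was loaded for 2 h at room temperature before fluorescence reading.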

[5] = qHTS assay to identify small molecule antagonists of the farnesoid-X-receptor (FXR) signaling pathway - cell viability counter screen (AID 743221; active means well fitted cell-killing curve with a large enough effect in the repeat runs, not every such curve was filed as active; further: nearly all actives have a fitted effect of over 50% in size)
How it was run: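 CellTiter-Glo, 30 min RT, luminescence; same wells as the LiveBLAzer FRET read. Cells: FXR-UAS-bla HEK 293T. Treatment: compound with chenodeoxycholic acid 50 uM final, 16 h at 37 C.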

[6] = target: Vitamin D3 receptor (Homo sapiens) (UniProt P11473); experiment: qHTS assay to identify small molecule agonists of the vitamin D receptor (VDR) signaling pathway (AID 743222; calls by dose curve)
How it was run: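 Agonist mode, beta-lactamase reporter: fluorescence from LiveBLAzer B/G FRET substrate (2 h, room temperature) read after 16 h compound treatment at 37 C of VDR-bla cells, which were pre-incubated 4 h after seeding.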

[7] = qHTS assay to identify small molecule agonists of the vitamin D receptor (VDR) signaling pathway - cell viability counter screen (AID 743224); further: nearly all actives have a fitted effect of over 50% in size; further: potency means the concentration at half of the fitted maximal effect
How it was run: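 Counter screen run in the same wells as the VDR-bla reporter assay: CellTiter-Glo luminescence, 30 min at room temperature, after 16 h compound treatment at 37C of cells pre-plated for 4 h.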

[8] = qHTS assay to identify small molecule antagonists of the vitamin D receptor (VDR) signaling pathway - cell viability counter screen (AID 743225); further: nearly all actives have a fitted effect of over 50% in size; further: potency means the concentration at half of the fitted maximal effect
How it was run: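 Cytotoxicity toward the VDR-bla HEK 293T line was scored by ATP-based CellTiter-Glo luminescence, read in the wells already used for the beta-lactamase readout after 16 h compound treatment under 3 nM 1-alpha,25-dihydroxyvitamin D3 stimulation.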

[9] = qHTS assay to identify small molecule agonists of the NFkB signaling pathway - cell viability counter screen (AID 1159515; calls by dose curve; further: series mostly up to about 61 µM; nearly all actives have a fitted effect of over 55% in size)
How it was run: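 Read by CellTiter-Glo luminescence (30 min, room temperature) in the wells also used for the beta-lactamase FRET read. ME-180 NFkB-bla cells at 2,000 per well were plated overnight, then exposed to compound for 5 hr at 37 C.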

[10] = qHTS assay to identify small molecule agonists of the endoplasmic reticulum stress response signaling pathway - cell viability counter screen (AID 1159517; calls by dose curve)
How it was run: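 ESRE-bla HeLa cells (1,500/well) were plated overnight at 37 C and exposed to compounds for 5 hr. After the 2 hr beta-lactamase substrate read, CellTiter-Glo went into the same wells, and luminescence was read after 30 min at room temperature.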

[11] = qHTS assay to identify small molecule antagonists of the retinoid-related orphan receptor gamma (ROR-gamma) signaling pathway - cell viability counter screen (AID 1159520); further: nearly all actives have a fitted effect of over 50% in size
How it was run: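 Cytotoxicity was read from cellular ATP (CellTiter-Glo luminescence) after 16 hr at 37 C with 1 uM doxycycline induction. The inducer was added 2 hr after compound transfer to Tet-on ROR gamma CHO cells.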

[12] = target: Nuclear receptor ROR-gamma (Homo sapiens) (UniProt P51449); experiment: qHTS assay to identify small molecule antagonists of the retinoid-related orphan receptor gamma (ROR-gamma) signaling pathway (AID 1159521; further: nearly all actives have a fitted effect of over 50% in size; further: potency means the concentration at half of the fitted maximal effect)
How it was run: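 Readout: ONE-Glo luciferase luminescence, 30 min at room temperature. System: Tet-on RORγ CHO, RORE-LUC. Sequence: compound 2 h, doxycycline 1 uM final, 16 h at 37 C.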

[13] = qHTS assay to identify small molecule agonists of the AP-1 signaling pathway - cell viability counter screen (AID 1159525; calls by dose curve; further: nearly all actives have a fitted effect of over 55% in size)
How it was run: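 Intracellular ATP by Cell Titer Glo luminescence (30 min, RT) in the same ME-180 AP-1-bla wells after the 5 h compound exposure at 37 °C. Normalised to tetra n-octyl ammonium bromide and DMSO controls.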

[14] = qHTS assay to identify small molecule agonists of the AP-1 signaling pathway (AID 1159526; calls by dose curve)
[15] = target: Retinoic acid receptor RXR-alpha (Homo sapiens) (UniProt P19793); experiment: qHTS assay to identify small molecule agonists of the RXR signaling pathway (AID 1159527; calls by dose curve; further: nearly all actives have a fitted effect of over 35% in size)
How it was run: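 Reporter activation is measured as beta-lactamase activity via FRET substrate cleavage (emission 460/530 nm) in HEK 293T cells expressing an RXR-alpha-driven bla construct, following 16 hr compound exposure at 37 C.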

[16] = target: Peroxisome proliferator-activated receptor delta (Homo sapiens) (UniProt Q03181); experiment: qHTS assay to identify small molecule agonists of the peroxisome proliferator-activated receptor delta (PPARd) signaling pathway (AID 743212; calls by dose curve;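 further: HEK293H cells with PPARd UAS beta-lactamase reporter GeneBLAzer system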)
How it was run: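 Beta-lactamase reporter readout: a ratiometric FRET signal from the LiveBLAzer substrate after 2 h at room temperature. Compound exposure at 37 °C in PPARδ-bla HEK293H cells driven by an upstream activator sequence.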

[17] = target: Peroxisome proliferator-activated receptor delta (Homo sapiens) (UniProt Q03181); experiment: qHTS assay to identify small molecule antagonists of the peroxisome proliferator-activated receptor delta (PPARd) signaling pathway (AID 743215; active means well fitted inhibition curve with a large enough effect in the signal ratio in the repeat runs, not every such curve was filed as active; the % refers to the signal ratio;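 further: cells stimulated with agonist L165041 at 300 nM final during compound exposure; series mostly up to about 62 µM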)
How it was run: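 Agonist L165041 (300 nM final) added with compound to PPARd-bla HEK293H UAS-bla reporter cells; 17 h incubation at 37 C. Read-out: LiveBLAzer FRET substrate, 2 h at room temperature, fluorescence intensity.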

[18] = target: Bile acid receptor (Homo sapiens) (UniProt Q96RI1); experiment: qHTS assay to identify small molecule antagonists of the farnesoid-X-receptor (FXR) signaling pathway (AID 743217; active means well fitted inhibition curve with a large enough effect in the signal ratio in the repeat runs, not every such curve was filed as active; the % refers to the signal ratio)
How it was run: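 Antagonist mode: chenodeoxycholic acid at 50 uM final stimulates a UAS-driven beta-lactamase reporter in HEK 293T FXR-bla cells during 16 h, 37C compound exposure. Read-out is FRET substrate fluorescence after 2 h at room temperature.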

[19] = qHTS assay to identify small molecule agonists of the endoplasmic reticulum stress response signaling pathway (AID 1159516; active means well fitted activation curve with a large enough effect in the signal ratio in the repeat runs, not every such curve was filed as active; the % refers to the signal ratio)
How it was run: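 Ratiometric FRET readout (405 nm excitation; 460 and 530 nm emission) of a beta-lactamase gene driven by the ER stress response element, after 2 hr substrate loading. HeLa ESRE-bla cells were seeded overnight and treated with compounds for only 5 hr at 37 C.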

[20] = target: Vitamin D3 receptor (Homo sapiens) (UniProt P11473); experiment: qHTS assay to identify small molecule antagonists of the vitamin D receptor (VDR) signaling pathway (AID 743223; active means well fitted inhibition curve with a large enough effect in the signal ratio in the repeat runs, not every such curve was filed as active; the % refers to the signal ratio)
How it was run: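 After VDR-bla cells are plated and left 4 h at 37C, DMSO-dissolved compounds and 3 nM (final) calcitriol agonist are added. Incubation continues 16 h at 37C; FRET beta-lactamase substrate then develops 2 h at room temperature.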

Chain of Peroxisome proliferator-activated receptor delta (Homo sapiens) (Q03181 whole entry, looked up): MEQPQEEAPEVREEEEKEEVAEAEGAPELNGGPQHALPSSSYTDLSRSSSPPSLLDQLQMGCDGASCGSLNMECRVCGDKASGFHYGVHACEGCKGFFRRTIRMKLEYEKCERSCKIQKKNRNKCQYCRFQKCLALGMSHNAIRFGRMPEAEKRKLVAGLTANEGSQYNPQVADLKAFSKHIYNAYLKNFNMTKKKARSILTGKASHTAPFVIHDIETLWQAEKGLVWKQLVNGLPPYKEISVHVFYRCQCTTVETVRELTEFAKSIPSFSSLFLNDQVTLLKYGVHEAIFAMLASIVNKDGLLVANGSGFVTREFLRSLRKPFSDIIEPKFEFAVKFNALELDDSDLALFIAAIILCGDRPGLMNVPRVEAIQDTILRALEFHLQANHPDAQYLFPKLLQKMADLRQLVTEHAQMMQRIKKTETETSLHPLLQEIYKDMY
Chain of Retinoic acid receptor RXR-alpha (Homo sapiens) (P19793 whole entry, looked up): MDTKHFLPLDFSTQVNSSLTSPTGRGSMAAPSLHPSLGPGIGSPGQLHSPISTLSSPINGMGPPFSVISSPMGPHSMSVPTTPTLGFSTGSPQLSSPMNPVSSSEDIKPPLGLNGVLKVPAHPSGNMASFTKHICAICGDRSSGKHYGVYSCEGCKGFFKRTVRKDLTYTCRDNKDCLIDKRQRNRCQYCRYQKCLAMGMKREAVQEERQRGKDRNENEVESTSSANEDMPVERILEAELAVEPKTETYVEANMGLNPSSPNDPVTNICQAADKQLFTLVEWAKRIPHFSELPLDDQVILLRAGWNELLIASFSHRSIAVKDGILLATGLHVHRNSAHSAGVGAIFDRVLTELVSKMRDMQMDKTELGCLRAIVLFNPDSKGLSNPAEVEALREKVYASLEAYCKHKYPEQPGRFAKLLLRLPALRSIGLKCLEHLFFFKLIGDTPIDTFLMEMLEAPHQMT
Chain of Bile acid receptor (Homo sapiens) (Q96RI1 whole entry, looked up): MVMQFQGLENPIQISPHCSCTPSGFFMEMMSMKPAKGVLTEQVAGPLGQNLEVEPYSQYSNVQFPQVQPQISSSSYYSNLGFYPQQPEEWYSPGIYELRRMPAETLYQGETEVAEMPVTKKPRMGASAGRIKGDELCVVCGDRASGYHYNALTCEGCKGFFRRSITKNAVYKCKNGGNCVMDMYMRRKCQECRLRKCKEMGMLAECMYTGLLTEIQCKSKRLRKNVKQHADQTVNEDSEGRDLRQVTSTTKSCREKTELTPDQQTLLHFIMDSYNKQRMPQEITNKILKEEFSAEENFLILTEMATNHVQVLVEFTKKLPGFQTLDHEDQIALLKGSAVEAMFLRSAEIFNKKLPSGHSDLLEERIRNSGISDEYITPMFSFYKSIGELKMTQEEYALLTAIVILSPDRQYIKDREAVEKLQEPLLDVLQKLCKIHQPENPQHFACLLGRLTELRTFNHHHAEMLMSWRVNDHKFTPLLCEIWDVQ
Chain of Vitamin D3 receptor (Homo sapiens) (P11473 whole entry, looked up): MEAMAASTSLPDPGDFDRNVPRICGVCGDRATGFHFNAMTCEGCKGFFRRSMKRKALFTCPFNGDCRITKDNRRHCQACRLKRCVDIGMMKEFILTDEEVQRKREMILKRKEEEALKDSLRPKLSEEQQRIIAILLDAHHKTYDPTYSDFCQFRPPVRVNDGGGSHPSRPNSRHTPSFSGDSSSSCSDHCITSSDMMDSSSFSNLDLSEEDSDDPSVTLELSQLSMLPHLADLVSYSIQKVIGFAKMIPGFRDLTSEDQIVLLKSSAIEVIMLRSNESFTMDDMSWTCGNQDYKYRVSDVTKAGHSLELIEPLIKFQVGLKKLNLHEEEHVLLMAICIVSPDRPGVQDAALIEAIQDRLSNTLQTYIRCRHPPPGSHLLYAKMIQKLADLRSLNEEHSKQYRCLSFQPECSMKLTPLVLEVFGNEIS

Row | SMILES | Potency [1] | Potency [2] | Potency [3] | Potency [4] | Potency [5] | Potency [6] | Potency [7] | Potency [8] | Potency [9] | Potency [10] | Potency [11] | Potency [12] | Potency [13] | Potency [14] | Potency [15] | Potency [16] | Potency [17] | Potency [18] | outcome [19] | Potency [20]
1 | c1ccc2cc3c(ccc4ccccc43)cc2c1 | inactive | inactive | inactive | inactive | inactive | inactive | inactive | inactive | inactive | inactive | inactive | inactive | inactive | inactive | inactive |  |  |  |  | 
2 | Nc1nc(=S)c2[nH]cnc2[nH]1 | inactive |  | inactive |  | inactive |  |  |  | inactive | inactive |  | 26.6 µM (active) and inactive | inactive | inactive |  |  |  |  |  | 
3 | CC(=O)C1=C(C)[C@@H]2C[C@@]3(C1)[C@H](C)CC[C@H]3C2(C)C | inactive |  |  | inactive | inactive | inactive | inactive | inactive | inactive |  | inactive | inactive | inactive | inactive | inactive | inactive | inactive | inactive |  | 
4 | COc1ccc(CCN(C)CCCC(C#N)(c2ccc(OC)c(OC)c2)C(C)C)cc1OC (stereo unspecified) | inactive | inactive | inactive |  | inactive |  |  |  | inactive | inactive | inactive | inactive | inactive |  |  |  |  |  |  | 
5 | CCCCCCCCCCCC[N+](C)(C)C | 54.9 µM (active) and 49 µM (active) |  | inactive | inactive | inactive |  | 49 µM (active) and 21.9 µM (active) | 54.9 µM (active) | inactive |  | inactive | 24.3 µM (active) and 21.7 µM (active) | inactive | inactive |  |  |  | inactive | inactive | 
6 | CCCCOCCOC(=O)c1ccccc1C(=O)OCCOCCCC | 47.9 µM (active) and inactive | 42.7 µM (active) and inactive | inactive | inactive | inactive | inactive | 30.2 µM (active) and inactive | inactive |  | inactive | inactive |  | inactive |  | inactive | inactive | inactive |  | inactive | inactive
